In PubChem BioAssay (Tox21):
Records with an inconclusive call do not appear. A call without a number means that no potency is given here. The source made the active and inactive calls. Calls come from the whole dose curve.

assay: qHTS assay to identify small molecule agonists of H2AX - cell viability counter screen (AID 1224847); settings: CHO-K1 viability, CellTiter-Glo luminescence, 3 h; series mostly up to 154 µM; note: nearly all actives have a fitted effect of over 30% in size
Source text: National Center for Advancing Translational Sciences [NCATS]
NIH Chemical Genomics Center [NCGC]
U.S. Environmental Protection Agency [EPA]
National Institutes of Environmental Health Sciences [NIEHS]
National Toxicology Program [NTP]
U.S. Food and Drug Administration [FDA]
HTRF phospho-H2AX (Ser139) assay (Cisbio Bioassays, US) enables the quantitative detection of the histone variant H2AX when phosphorylated on serine 139. When double-stranded DNA breaks, either by ionizing radiation or endogenous physiological processes, H2AX becomes phosphorylated at Ser139. This phospho-Ser139 serves as a sensitive biomarker for the detection of such breaks, localizing the site of DNA repair. So, HTRF phospho-H2AX Ser139 is a pertinent assay to study genome stability, the cell cycle, DNA repair, and it serves as a biomarker for cancer, and to understand aging. Wild type CHO-K1 cells were used to identify the inducers of Phospho-H2AX Ser 139 from the Tox21 compound collections. Also cytotoxicity of the Tox21 10K compound library against the CHO-K1 cell line was tested by measuring the cell viability using CellTiter-Glo assay (Promega, Madison, WI).
Tox21 Assay Protocol Summary:
The CHO-K1 cells suspended in culture medium containing 10% FBS were dispensed at 1000 cells/ 3 ul/well in 1536-well white wall/solid bottom plates (Greiner Bio-One North America, NC) using a Multidrop Combi (Thermo Fisher Scientific Inc., Waltham, MA). After the assay plates were incubated at 37C overnight, 23 nl of compounds at 15 concentrations (from 5-48 columns) or positive control (from 1 to 4 columns) were transferred to the assay plates using a Pintool station (Wako, San Diego, CA) into each well resulting in a final DMSO concentration of 0.76%. After 3hr incubation at 37C, 3 uL/well CellTiter-Glo luminescent cell viability reagent (Promega Corporation, Madison, WI) was added using a Flying Reagent Dispenser (FRD) (Aurora Discovery, CA). After incubation at room temperature for 30 min, the luminescence intensity was read using a ViewLux plate reader (PerkinElmer, Waltham, MA).
Potency is the fitted concentration of half-maximal effect.

Row | SMILES | Potency
1 | COc1cc(CC#N)cc(OC)c1OC | inactive
2 | C[C@H]1[C@@H]2Cc3ccc(O)cc3[C@@]1(C)CCN2C | inactive
3 | CC(C)(C)OOC(C)(C)CCC(C)(C)OOC(C)(C)C | inactive
4 | CCCCC(CC)CO[N+](=O)[O-] (stereo not given) | inactive
5 | FC(F)OC(F)(F)C(F)Cl (stereo not given) | inactive
6 | CCC(=O)O[C@@H]1C=C2CCC3C(CCC4(C)C3CC[C@@H]4OC(=O)CC)C2CC1 (stereo not given in full) | inactive
7 | OCC1CO1 (stereo not given) | inactive
8 | CCOC(C(=O)OCCN(C)C)(c1ccccc1)c1ccccc1 | inactive
9 | COc1ccc(C(O)(c2cncnc2)C2CC2)cc1 (stereo not given) | inactive
10 | Cc1cnc(C2=NC(C)(C(C)C)C(=O)N2)c(C(=O)O)c1 (stereo not given) | inactive
11 | c1ccc2c(c1)-c1cccc3cccc-2c13 | inactive
12 | CC(C)OC(=O)Cc1ccccc1 | inactive
13 | CCCCCCCCCCCCCCCl | inactive
14 | CCOC(=O)C1OC1(C)c1ccccc1 (stereo not given) | inactive
15 | CCC1(CC)C(=O)NC(=O)NC1=O | inactive
16 | O=C1NC(=O)C(=O)C(=O)N1 | inactive
17 | O=C([O-])c1ccccn1.O=C([O-])c1ccccn1.O=C([O-])c1ccccn1.[Cr+3] | inactive
18 | O=[N+]([O-])O[C@H]1CO[C@H]2[C@@H]1OC[C@H]2O[N+](=O)[O-] | inactive
19 | NP(N)(=O)NC(=O)c1ccc(F)cc1 | inactive
20 | CC(Oc1cccc(Cl)c1)C(=O)O (stereo not given) | inactive

Row | SMILES | Potency
21 | C#CC(O)(C=CCl)CC (stereo not given) | inactive
22 | O=C(O)CCCOc1ccc(Cl)cc1Cl | inactive
23 | CC(C)(C#N)C(C)(C)C#N | inactive
24 | CCCN(CCC)c1c([N+](=O)[O-])cc(C(C)C)cc1[N+](=O)[O-] | inactive
25 | CCOP(=S)(S)OCC | inactive
26 | Nc1cc(Cl)cc(C(=O)O)c1Cl | inactive
27 | CCCC1CCCCN1 (stereo not given) | inactive
28 | CC[N+]1(C)CCCC(OC(=O)C(O)(c2ccccc2)c2ccccc2)C1 (stereo not given) | inactive
29 | CCN(C(C)=O)c1cccc(-c2ccnc3c(C#N)cnn23)c1 | inactive
30 | CCOP(=O)(O)C(N)=O | inactive
31 | COc1ccc2c(c1OC)C(=O)O[C@H]2[C@@H]1c2cc3c(cc2CCN1C)OCO3 | inactive
32 | CC(C)[C@@H](C(=O)O[C@@H](C#N)c1cccc(Oc2ccccc2)c1)c1ccc(Cl)cc1 | 16.2 µM (active)
33 | C=C(C)C(=O)OCCCCOC(=O)C(=C)C | inactive
34 | CC(=O)NNc1ccccc1 | inactive
35 | N#CC(C#N)=Cc1ccc(O)c(O)c1 | inactive
36 | O=C(O)C(Cl)(Cl)Br | inactive
37 | CCOP(=S)(OCC)Oc1ccc(S(C)=O)cc1 (stereo not given) | inactive
38 | CON(C)C(=O)Nc1ccc(Cl)cc1 | inactive
39 | Nc1ccc2c(c1)Cc1ccccc1-2 | inactive
40 | CC(C)(C)NCC(O)c1ccccc1Cl (stereo not given) | inactive
